Screening results (PubChem)
Only a selection was taken, and hits are over-represented in it overall.
TTR transcr act: TTR transcription activators in neuroblastoma reporter cells, primary screen, cell-based, luminescence, SH-SY5Y, TTR promoter Gaussia luciferase; 100% = recombinant luciferase protein wells; 1.3% of 92,000 active; activation, % at 16.7 µM;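 active = activation above the mean of all tested compounds plus 3 SD, cut at about 9.5% in these data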;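 note: cells exposed to compounds for one day before reading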
TTR inh HuH7: TTR promoter reporter inhibitors in hepatoma cells, counter-screen for TTR transcription activator project, cell-based, luminescence, HuH7 hepatoma; 4% of 1,100 active; HuH7 TTR promoter-Gaussia luciferase reporter; inhibition, % at 16.7 µM; shares compounds with TTR transcr act;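 active = average inhibition above the solvent-only control wells' mean plus 3 SD, cut at about 15% in these data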;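 note: inhibitors lower well luminescence so higher value means more inhibition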
TTR act confirm: TTR transcription activators, retest, confirmation, cell-based, luminescence, SH-SY5Y, triplicate | activation, % at 16.7 µM | SHSY5Y TTR promoter Gaussia luciferase; 100% = purified Lucia enzyme wells, no cells | shares compounds with TTR transcr act | 1,100 tested, under 10 active;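 active = mean activation above a set limit taken from the earlier primary screen, cut at about 11% in these data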
A number is an active result.

`CN1CCN(C(=S)Nc2ccc(S(N)(=O)=O)cc2)CC1` gave TTR transcr act 10.8, TTR inh HuH7 inactive and TTR act confirm inactive.
For COc1ccc2cc(C(=O)NC3CCCCC3)c(=O)oc2c1 the results were TTR transcr act 11, TTR inh HuH7 inactive and TTR act confirm inactive.
Screening CC(C)CCN(C(=O)c1ccncc1)c1c(N)n(Cc2ccccc2)c(=O)[nH]c1=O returned TTR transcr act inactive.
For CC1=C(C(=O)N(C(C)C)C(C)C)CC(CC(=O)NC2CCCC2)C(=O)N1CCC1=CCCCC1 (stereo not given) the results were TTR transcr act inactive.
`Cc1cc(=O)oc2cc(OCC#N)ccc12` gave TTR transcr act inactive.
For COC(=O)c1ccc2cn[nH]c2c1 the results were TTR transcr act inactive.
For CC(C)n1c(=O)c2ccccc2n1Cc1cn(CCc2c[nH]c3ccccc23)nn1 the results were TTR transcr act inactive.
For CC(=O)OC(Cn1nc(C)cc1C)c1ccccc1 (stereo not given) the results were TTR transcr act 10.1, TTR inh HuH7 inactive and TTR act confirm inactive.
Screening CCOC(=O)CC[C@@]1(C(=O)OCC)C[C@@H](CC(=O)NCC23CC4CC(CC(C4)C2)C3)C(=O)N2CCCC=C21 returned TTR transcr act inactive.
CC1=C(C(=O)Nc2cccc(C(=O)NC(C)c3ccccc3)c2)SCCO1 (stereo not given) was read as TTR transcr act 10.7, TTR inh HuH7 inactive and TTR act confirm inactive.
COc1ccc(-c2noc3c2-c2nc(C(C)C)sc2CC3)cc1 was read as TTR transcr act inactive.
`CC(C)(C)C(=O)N1CCC(O)(CS(=O)(=O)Cc2ccccc2Cl)CC1` gave TTR transcr act inactive.
COC(=O)[C@@]12CCCN1[C@H](c1ccc(-c3ccccc3)cc1)[C@H]1C(=O)N(C)C(=O)[C@H]12 was read as TTR transcr act inactive.
COc1cccc(C(=O)Nc2ccc(C(=O)NCC3CCCO3)cc2)c1 (stereo not given) was read as TTR transcr act inactive.
Screening CC(=O)Nc1ccc(NC(=O)C2CCCN2C(=O)Nc2ccc(F)c([N+](=O)[O-])c2)cc1 (stereo not given) returned TTR transcr act inactive.
`Cc1ccc(S(=O)(=O)N(C)C[C@@H]2Oc3ccc(NS(=O)(=O)c4ccccc4)cc3CC(=O)N([C@@H](C)CO)C[C@H]2C)cc1` gave TTR transcr act inactive.
`O=C(CCC(=O)c1cccs1)NNC(=O)c1cc(Cl)ccc1Cl` gave TTR transcr act inactive.
`O=C(CSc1cccc[n+]1[O-])Nc1ccc(Br)cc1Br` gave TTR transcr act inactive.
Cc1cccc(Nc2nc(N)c([N+](=O)[O-])c(N3CCN(C)CC3)n2)c1 was read as TTR transcr act inactive.
`O=C(NNC(=O)c1ccc(Cl)cc1Cl)c1csc(-c2cccnc2)n1` gave TTR transcr act inactive.
Screening CCCC1(C(=O)OC)NC(c2ccc(OC)cc2OC)C2C(=O)N(c3cccc(C(C)=O)c3)C(=O)C21 (stereo not given) returned TTR transcr act inactive.
Screening C#CCOCCOCCOCCNc1nc(N2CCOCC2)nc(N2CCN(C(=O)[C@H](CCC(=O)O)n3cc(C(N)CC(C)C)nn3)CC2)n1 (stereo not given in full) returned TTR transcr act inactive.
For CCOC(=O)c1c(C)n(C)c2ccc(OCC(O)CN3CCCCCC3)cc12 (stereo not given) the results were TTR transcr act inactive.
Screening CCOc1ccc(Br)cc1S(=O)(=O)Nc1cccc(S(=O)(=O)Nc2ccccc2C(=O)O)c1 returned TTR transcr act inactive.
For CN(Cc1ccccc1F)C(=O)CN1c2cccc3cccc(c23)S1(=O)=O the results were TTR transcr act inactive.
For COc1ccc(C)cc1NC(=O)C(=O)NNC(=O)COc1ccc(Cl)cc1 the results were TTR transcr act inactive.
For Cc1cc(C)cc(C(O)c2ncc(-c3ccccc3F)[nH]2)c1 (stereo not given) the results were TTR transcr act inactive.
Cc1nn2c3ccccc3n(CCN3CCCCC3)c2nc1=O was read as TTR transcr act 10.7, TTR inh HuH7 inactive and TTR act confirm inactive.
For CC(C)Oc1ccc(C(=O)Nc2cccc3cccnc23)cc1 the results were TTR transcr act inactive.
For CSCCC(C(=O)Nc1c(C)cccc1C)N1CCN(c2ccc(C(F)(F)F)cn2)CC1 (stereo not given) the results were TTR transcr act inactive.
`CC(C)n1c(CN2CCN(C(=O)c3ccco3)CC2)nc2c1c(=O)n(C)c(=O)n2C` gave TTR transcr act inactive.
O=C(Cc1c(F)cccc1Cl)NNC(=O)c1ccncc1 was read as TTR transcr act inactive.
Cc1ccc(S(=O)(=O)N(C)C)cc1NC(=O)C1CCCC1 was read as TTR transcr act 11, TTR inh HuH7 inactive and TTR act confirm inactive.
